These results are taken from ChEMBL document CHEMBL3988442, “University of Dundee, Small-Polar-MMV Screening Library” (2021).

Design in all cases: scale not given: direction of the effect not stated beside the values
For assay [1], the target named is Protein translocase subunit SecA (Escherichia coli (strain K12)) (UniProt P10408). Description: Assay to Identify E. coli SecA ATPase Inhibitors. The settings on record: 30 µM. It counts as functional.
The target in assay [2] is T1, Ubiquitin-activating enzyme e1, putative (Leishmania donovani (strain BPK282A1)) (UniProt E9BSI1).
T1 sequence (whole entry): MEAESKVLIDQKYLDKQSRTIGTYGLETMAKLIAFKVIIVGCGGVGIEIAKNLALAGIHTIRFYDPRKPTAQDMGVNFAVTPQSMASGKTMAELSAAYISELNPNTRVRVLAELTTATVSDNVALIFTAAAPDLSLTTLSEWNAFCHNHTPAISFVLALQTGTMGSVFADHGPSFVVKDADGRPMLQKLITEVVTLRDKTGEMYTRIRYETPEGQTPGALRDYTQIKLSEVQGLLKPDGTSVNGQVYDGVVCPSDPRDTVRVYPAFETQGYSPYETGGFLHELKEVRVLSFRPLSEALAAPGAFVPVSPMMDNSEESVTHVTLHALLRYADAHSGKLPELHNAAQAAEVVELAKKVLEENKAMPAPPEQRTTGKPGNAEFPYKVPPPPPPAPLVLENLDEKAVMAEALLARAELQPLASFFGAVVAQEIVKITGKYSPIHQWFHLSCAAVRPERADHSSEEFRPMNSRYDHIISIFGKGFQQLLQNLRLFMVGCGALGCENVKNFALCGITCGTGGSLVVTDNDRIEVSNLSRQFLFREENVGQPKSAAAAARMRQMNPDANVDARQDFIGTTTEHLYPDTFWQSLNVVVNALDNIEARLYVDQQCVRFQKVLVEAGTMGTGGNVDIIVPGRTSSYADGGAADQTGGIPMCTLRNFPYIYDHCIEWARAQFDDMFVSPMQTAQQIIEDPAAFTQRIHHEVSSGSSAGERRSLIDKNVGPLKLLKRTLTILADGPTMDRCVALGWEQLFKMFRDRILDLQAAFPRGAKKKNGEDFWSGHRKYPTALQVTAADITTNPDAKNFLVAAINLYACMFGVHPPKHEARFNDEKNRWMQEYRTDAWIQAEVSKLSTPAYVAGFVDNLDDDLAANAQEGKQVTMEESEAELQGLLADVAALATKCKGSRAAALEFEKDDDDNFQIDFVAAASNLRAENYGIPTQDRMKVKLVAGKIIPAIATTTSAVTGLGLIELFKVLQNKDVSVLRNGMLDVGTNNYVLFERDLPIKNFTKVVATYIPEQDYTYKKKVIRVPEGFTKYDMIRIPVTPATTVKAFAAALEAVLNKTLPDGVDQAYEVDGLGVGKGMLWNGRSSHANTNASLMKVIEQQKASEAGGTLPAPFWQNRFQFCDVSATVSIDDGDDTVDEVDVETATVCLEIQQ
Description: Leishmania donovani Ubiquitin Activating Enzyme (LdE1). In kind it is functional. The settings on record: 30 µM.

Assay [3] deals with AMP-activated protein kinase, AMPK (Homo sapiens) (UniProt P54646+O43741+P54619+Q9UGJ0+Q9Y478+Q13131+Q9UGI9). Nature of the assay: AMP-dependent Kinase enzyme assay. An in vitro enzyme assay that detects ADP turnover that is directly proportional to AMPK activity. This uses naive AMPK that is activated during the assay with MK-8722. In kind it is functional. The settings on record: 30 µM.

Assay [4] concerns the target Sialic acid-binding Ig-like lectin 9 (Homo sapiens) (UniProt Q9Y336). Description: Hs-Siglec9 ALPHAscreen SOP 20170721. The settings on record: 10 µM.
The subject of assay [5] is Trypanosoma cruzi. Description: Trypanosoma cruzi phosphomannomutase and mannose-1-phosphate guanylyltransferase assay. It counts as functional. The settings on record: 10 µM.
Assay [6] has as its target T2, Arginase-2, mitochondrial (Homo sapiens) (UniProt P78540).
T2 sequence (whole entry): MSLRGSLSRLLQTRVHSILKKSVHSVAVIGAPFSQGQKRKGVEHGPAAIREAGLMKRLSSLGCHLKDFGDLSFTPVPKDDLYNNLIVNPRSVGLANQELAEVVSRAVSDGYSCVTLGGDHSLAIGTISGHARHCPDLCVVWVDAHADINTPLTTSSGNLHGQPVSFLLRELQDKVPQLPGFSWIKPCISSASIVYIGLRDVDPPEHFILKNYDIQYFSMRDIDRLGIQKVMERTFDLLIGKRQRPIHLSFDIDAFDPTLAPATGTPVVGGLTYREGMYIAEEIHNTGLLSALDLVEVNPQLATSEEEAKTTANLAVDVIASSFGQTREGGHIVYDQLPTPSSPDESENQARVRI
Nature of the assay: in vitro enzyme assay to detect the production of urea directly proportional to the activity of Arginase II. Also: in the data most compounds retested in dose-response had high values. It counts as functional. The settings on record: 33.3 µM.

In assay [7] the target is T3, Proteasome subunit beta (Trypanosoma cruzi) (UniProt O96673).
T3 sequence (whole entry): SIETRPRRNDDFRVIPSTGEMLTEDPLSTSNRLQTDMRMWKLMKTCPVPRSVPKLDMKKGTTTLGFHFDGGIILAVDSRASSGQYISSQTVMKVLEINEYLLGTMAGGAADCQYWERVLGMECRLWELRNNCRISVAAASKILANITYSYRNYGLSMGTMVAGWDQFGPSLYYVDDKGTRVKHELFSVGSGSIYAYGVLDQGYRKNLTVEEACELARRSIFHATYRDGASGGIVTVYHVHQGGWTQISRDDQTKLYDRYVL
Description: Trypanosoma cruzi proteasome chymotrypsin-like activity (TcProtChymo) assay. Also: in the data most compounds retested in dose-response had high values. It counts as functional. The settings on record: 9.37 µM.

The species entered for assay [8] is Homo sapiens. Description: To identify inhibition of the IFN signalling (Jak-Stat) pathway via expression of an eGFP reporter gene under the control of an IFN-stimulated response element (ISRE) containing MxA promoter. It counts as functional. The settings on record: 30 µM. In general terms: Reporter assays use an easily measured gene product as a stand-in for the process of interest.

For assay [9], the target named is T4, Tyrosyl-tRNA synthetase, putative (Trypanosoma cruzi (strain CL Brener)) (UniProt Q4DSP6).
T4 sequence (whole entry): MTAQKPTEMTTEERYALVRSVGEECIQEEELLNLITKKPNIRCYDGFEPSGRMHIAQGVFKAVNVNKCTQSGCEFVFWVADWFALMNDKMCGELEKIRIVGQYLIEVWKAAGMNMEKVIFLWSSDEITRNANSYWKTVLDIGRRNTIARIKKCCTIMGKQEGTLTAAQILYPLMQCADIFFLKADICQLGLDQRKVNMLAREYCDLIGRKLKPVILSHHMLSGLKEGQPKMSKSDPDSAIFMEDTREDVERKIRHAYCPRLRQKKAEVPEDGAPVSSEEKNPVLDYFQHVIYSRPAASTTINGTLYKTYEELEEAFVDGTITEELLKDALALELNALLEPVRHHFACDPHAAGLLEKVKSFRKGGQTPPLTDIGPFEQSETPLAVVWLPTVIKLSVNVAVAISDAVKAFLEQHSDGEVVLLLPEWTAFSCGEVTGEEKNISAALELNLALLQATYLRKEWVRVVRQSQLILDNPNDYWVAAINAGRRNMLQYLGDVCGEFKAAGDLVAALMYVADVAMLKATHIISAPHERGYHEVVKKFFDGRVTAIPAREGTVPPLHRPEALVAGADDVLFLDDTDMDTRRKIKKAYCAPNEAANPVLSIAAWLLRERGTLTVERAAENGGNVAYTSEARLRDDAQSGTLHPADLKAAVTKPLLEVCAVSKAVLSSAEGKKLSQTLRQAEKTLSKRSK
Description: Trypanosoma cruzi tyrosyl tRNA synthetase (TcYRS) _High Tyrosine SOP. Also: in the data most compounds retested in dose-response had high values. In kind it is functional. The settings on record: 30 µM.

For assay [10], the target named is T4, Tyrosyl-tRNA synthetase, putative (Trypanosoma cruzi (strain CL Brener)). Description: Trypanosoma cruzi tyrosyl tRNA synthetase (TcYRS) SOP. In kind it is functional. The settings on record: 30 µM.
Assay [11] deals with Chromo domain-containing protein 1 (Saccharomyces cerevisiae (strain ATCC 204508 / S288c) (Baker's yeast)) (UniProt P32657). Description: ScCHD-1 Enzyme Inhibition Assay. Also: in the data most compounds retested in dose-response had high values. In kind it is functional. The settings on record: 30 µM.

For some assays here: Results with a measured potency or affinity are listed apart.

Sequence of Protein translocase subunit SecA (Escherichia coli (strain K12)) (P10408 whole entry): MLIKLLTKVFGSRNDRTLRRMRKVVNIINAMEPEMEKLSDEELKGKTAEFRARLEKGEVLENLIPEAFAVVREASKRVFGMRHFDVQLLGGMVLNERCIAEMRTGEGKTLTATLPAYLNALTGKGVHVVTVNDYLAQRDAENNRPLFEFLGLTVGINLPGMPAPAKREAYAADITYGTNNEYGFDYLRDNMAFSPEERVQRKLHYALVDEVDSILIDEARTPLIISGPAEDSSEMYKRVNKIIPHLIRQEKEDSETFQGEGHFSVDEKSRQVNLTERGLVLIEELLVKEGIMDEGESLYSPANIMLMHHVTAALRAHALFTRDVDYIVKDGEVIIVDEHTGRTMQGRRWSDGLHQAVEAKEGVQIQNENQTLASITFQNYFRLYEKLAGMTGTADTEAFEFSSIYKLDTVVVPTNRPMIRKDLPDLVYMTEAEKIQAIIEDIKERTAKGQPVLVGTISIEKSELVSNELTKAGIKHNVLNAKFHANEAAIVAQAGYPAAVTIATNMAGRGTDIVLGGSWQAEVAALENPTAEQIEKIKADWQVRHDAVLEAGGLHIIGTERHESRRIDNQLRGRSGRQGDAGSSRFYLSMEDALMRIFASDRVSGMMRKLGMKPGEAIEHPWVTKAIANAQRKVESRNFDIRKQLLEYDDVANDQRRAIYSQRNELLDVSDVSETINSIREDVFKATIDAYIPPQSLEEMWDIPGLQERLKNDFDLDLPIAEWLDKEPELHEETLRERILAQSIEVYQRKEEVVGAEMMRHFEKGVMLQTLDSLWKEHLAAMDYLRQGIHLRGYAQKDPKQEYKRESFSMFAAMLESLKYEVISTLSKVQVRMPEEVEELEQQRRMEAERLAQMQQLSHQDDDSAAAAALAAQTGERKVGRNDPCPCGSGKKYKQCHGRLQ
Sequence of Sialic acid-binding Ig-like lectin 9 (Homo sapiens) (Q9Y336 whole entry): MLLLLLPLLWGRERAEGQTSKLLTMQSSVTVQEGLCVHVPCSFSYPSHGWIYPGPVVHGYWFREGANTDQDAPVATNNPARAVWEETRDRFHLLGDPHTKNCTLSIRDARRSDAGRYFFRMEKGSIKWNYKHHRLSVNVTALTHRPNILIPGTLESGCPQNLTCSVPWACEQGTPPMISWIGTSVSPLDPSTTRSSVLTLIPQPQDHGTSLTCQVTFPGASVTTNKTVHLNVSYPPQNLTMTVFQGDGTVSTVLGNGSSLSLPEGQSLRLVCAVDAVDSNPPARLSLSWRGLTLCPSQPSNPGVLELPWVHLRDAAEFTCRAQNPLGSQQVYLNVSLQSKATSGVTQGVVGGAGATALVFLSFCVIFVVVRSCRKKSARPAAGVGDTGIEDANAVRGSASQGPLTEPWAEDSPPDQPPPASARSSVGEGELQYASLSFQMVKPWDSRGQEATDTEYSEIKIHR
Sequence of Chromo domain-containing protein 1 (Saccharomyces cerevisiae (strain ATCC 204508 / S288c) (Baker's yeast)) (P32657 whole entry, the tested form may be a part): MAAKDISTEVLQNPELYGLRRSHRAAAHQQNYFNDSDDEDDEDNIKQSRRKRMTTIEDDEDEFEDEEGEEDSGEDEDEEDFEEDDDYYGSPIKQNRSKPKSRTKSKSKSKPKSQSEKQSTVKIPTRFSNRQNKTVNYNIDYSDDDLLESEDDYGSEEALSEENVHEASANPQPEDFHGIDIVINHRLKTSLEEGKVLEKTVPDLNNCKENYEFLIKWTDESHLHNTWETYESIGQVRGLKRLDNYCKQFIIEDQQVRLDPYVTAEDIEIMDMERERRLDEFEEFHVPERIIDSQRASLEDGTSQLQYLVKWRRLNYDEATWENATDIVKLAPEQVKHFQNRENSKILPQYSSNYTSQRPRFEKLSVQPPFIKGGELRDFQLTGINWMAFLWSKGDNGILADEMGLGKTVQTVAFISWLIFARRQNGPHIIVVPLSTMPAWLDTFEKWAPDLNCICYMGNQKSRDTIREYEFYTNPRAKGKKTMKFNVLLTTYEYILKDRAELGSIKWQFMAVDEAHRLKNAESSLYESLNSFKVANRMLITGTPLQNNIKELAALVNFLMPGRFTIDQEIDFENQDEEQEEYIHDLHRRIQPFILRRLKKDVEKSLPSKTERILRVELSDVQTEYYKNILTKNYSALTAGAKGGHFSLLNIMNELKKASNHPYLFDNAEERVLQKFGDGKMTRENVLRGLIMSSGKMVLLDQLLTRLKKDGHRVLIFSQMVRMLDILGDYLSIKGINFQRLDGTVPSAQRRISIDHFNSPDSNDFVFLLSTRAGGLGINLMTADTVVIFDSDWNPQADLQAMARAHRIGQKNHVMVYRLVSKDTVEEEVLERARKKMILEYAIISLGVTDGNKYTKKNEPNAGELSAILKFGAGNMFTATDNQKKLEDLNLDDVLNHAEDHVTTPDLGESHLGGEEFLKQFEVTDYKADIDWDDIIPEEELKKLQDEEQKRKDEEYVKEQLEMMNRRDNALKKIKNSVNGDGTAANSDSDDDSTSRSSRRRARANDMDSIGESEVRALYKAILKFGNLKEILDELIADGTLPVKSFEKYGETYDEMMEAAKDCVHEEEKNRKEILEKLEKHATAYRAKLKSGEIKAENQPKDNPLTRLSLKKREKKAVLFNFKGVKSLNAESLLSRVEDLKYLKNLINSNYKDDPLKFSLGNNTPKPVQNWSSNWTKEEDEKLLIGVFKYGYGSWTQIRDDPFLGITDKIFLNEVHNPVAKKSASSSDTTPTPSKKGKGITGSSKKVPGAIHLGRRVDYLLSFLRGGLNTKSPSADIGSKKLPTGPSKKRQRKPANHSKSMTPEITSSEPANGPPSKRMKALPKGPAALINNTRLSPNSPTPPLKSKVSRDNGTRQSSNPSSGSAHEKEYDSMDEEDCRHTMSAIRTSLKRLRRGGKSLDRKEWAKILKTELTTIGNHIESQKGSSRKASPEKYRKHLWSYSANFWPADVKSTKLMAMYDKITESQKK

In the case of `CSCc1nc(C(C)(C)NC(=O)OC(C)(C)C)no1`, the Percent Effect in [1] was -2.5%; in assay [2] it was 2.67%; in [3], -2.2%; in assay [4], 1.89%; in assay [5], 7.3%; in assay [6], -2.08%. For the same compound, the Percent Effect was 9.07% in assay [7]; -12.6% in [8]; -0.546% in assay [9]; 1.24% in assay [10]; 107% in [11].
On to `CCc1nc(C2CCCN2C(=O)CCc2ccc3c(c2)OCO3)no1` (stereo not given), for which the Percent Effect in [1] is -3.47%; in assay [2], -5.41%; in [3] it was 2.98%; in assay [4] it was 5.83%; in assay [5], 3.62%; in assay [6], -3.14%. Also, the Percent Effect was -6.46% in assay [7]; 10.2% in assay [8]; 1.98% in assay [9]; 1.22% in assay [10]; 10.8% in assay [11].
`COc1c(C)cnc(CN2CCC(C(=O)N(C)C)CC2)c1C`: the Percent Effect in [1] was -5.69%; in assay [2], 5.2%; in assay [3] it was 0.364%; in [4], 10.3%; in [5], 2.81%; in assay [6], 1.42%. The Percent Effect in assay [7] is 9.46%; in assay [8] it was -0.558%; in [9], 1.94%; in assay [10] it was 7.32%; in assay [11], -6.93%.
`CCCC(Nc1c(C#N)c(=O)n(C)c(=O)n1C)c1ccc(F)cc1F` (stereo not given): the Percent Effect in assay [1] was -5.68%; in assay [2], 10.1%; in assay [3] it was 0.965%; in assay [4] it was 11%; in [5], 5.19%; in [6], 4.18%. For the same compound, the Percent Effect in assay [7] was 0.573%; in assay [8], 1.79%; in assay [9], 7.39%; in assay [10], 13.9%; in assay [11], -4.28%.
As to `CCC(OC)C(=O)N1CCc2nc(NC)nc(C(=O)N3CCCC3)c2C1` (stereo not given), the Percent Effect in assay [1] was -2.18%; in [2] it was 2.74%; in assay [3], -1.95%; in assay [4], 7.16%; in assay [5], -1.39%; in assay [6], -9.58%. For the same compound, the Percent Effect in assay [7] was 15.5%; in assay [8] it was 19.2%; in assay [9] it was 5.21%; in [10] it was 16.1%; in assay [11], -3.16%.
Regarding `Cc1cnc(CN(C)C2CCN(CCn3cc(C#N)cn3)C2)o1` (stereo not given), the Percent Effect in [1] is 2.65%; in [2], 16.2%; in assay [3], -13.3%; in assay [4], -2.11%; in assay [5], -7.83%; in assay [6] it was -2%. Further, the Percent Effect in assay [7] is 21.4%; in assay [8], 6.73%; in assay [9] it was 3.45%; in assay [10], 11.1%; in assay [11], -2.79%.
Regarding `CCC(CC)C(O)CNC(=O)Nc1cc(C)nn1C` (stereo not given), the Percent Effect is -6.46% in assay [1]; 5.06% in assay [2]; 0.487% in assay [3]; 6.21% in assay [4]; 6.7% in assay [5]; -1.9% in assay [6]. The Percent Effect in assay [7] was 5.16%; in assay [8] it was -23.6%; in assay [9], 1.48%; in [10], 16.5%; in [11], -6.04%.
`Cc1ccc(NC2CCN(C(=O)c3c(C)noc3C)CC2)nn1`: the Percent Effect is -4.36% in assay [1]; 13.2% in [2]; 0.922% in assay [3]; 9.85% in [4]; 7.33% in [5]; -0.766% in assay [6]. In addition, the Percent Effect was 3.68% in assay [7]; -4.46% in assay [8]; 3.43% in assay [9]; 12.2% in assay [10]; -7.4% in assay [11].
Regarding `CS(=O)(=O)c1ccc(C(O)CN2CCC(c3ccn[nH]3)CC2)cc1` (stereo not given), the Percent Effect in [1] is -2.89%; in assay [2], 15.2%; in assay [3], -2.45%; in assay [4], -1.3%; in assay [5], -2.17%; in [6], 4.94%. The Percent Effect in assay [7] is 5.32%; in [8], -11.8%; in assay [9], 5.42%; in assay [10] it was 16.5%; in assay [11] it was -6.15%.
As for `O=C1CC[C@H]2[C@H](CCN2C(=O)C2CCCO2)N1Cc1ccncc1` (stereo not given in full), the Percent Effect was -2.88% in assay [1]; 22.7% in [2]; -8.21% in [3]; -5.26% in assay [4]; 2.36% in [5]; -8.63% in [6]. Further, the Percent Effect in assay [7] was 14.1%; in assay [8], 12.9%; in assay [9], 1.06%; in assay [10], 7.69%; in [11] it was -8.01%.
